Bioassay records from PubChem BioAssay.
14-3-3g Raf – alters human 14-3-3 gamma binding to Raf peptide | P61981 | FP, 14-3-3gamma / TMR-pS259-Raf peptide binding | inhibition, % at 40 µM | 160,000 tested, 0.19% active; in the data active = inhibition above about 30%;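 also: 0% = protein plus tracer without compound and 100% = blank with tracer alone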
Target sequence (P61981 whole entry, looked up): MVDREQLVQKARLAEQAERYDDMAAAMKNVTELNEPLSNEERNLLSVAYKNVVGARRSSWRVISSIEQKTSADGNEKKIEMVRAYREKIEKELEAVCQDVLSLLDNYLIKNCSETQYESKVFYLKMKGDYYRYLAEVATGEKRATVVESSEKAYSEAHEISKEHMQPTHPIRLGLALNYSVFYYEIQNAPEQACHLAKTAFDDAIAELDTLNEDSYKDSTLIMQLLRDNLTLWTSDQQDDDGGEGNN
The depositor's hits bear a star. The entries come from a sample that favours hits as a whole.

SMILES	14-3-3g Raf
Cn1nnc2cc(C(=O)Nc3cccnc3)ccc21	2.5
CCc1ccc(NC(=O)Cn2c(=O)n(-c3cc(OC)cc(OC)c3)c(=O)c3ccccc32)cc1	2.4
CCOC(=O)N1CCC(NC(=O)CSCc2nc(-c3ccc(OC)c(OC)c3)oc2C)CC1	60.7*
O=C(CNS(=O)(=O)c1cccs1)N1CCN(c2ccccc2)CC1	-4.3
O=C(O)c1cc(N2Cc3ccccc3C2)ccc1O	80.7*
CCn1c(CSc2nc3ccccc3n2C)nc2ccccc21	2.2
Cc1c(C)c2cc(Cl)c(O)c(CN3CCN(C)CC3)c2oc1=O	0.6
CCC1Oc2ccc(C)cc2N(CC(=O)N2CCCCC2)C1=O (stereo not drawn)	2.8
CCOc1ccc(-n2c(=O)c3c(C)c(C(=O)N(C)C)sc3n(CC(=O)C(C)(C)C)c2=O)cc1	7.2
C=CCNc1ccc2c3c(cccc13)C(=O)N(c1ccccc1)C2=O	158.1*
O=C1C2C3C=CC(C3)C2C(=O)N1c1ccc(NCCC(c2ccccc2)c2ccccc2)c([N+](=O)[O-])c1 (stereo not drawn)	-2.6
CCC(=O)N1c2ccccc2NC2=C(C(=O)CC(c3ccc(OC)cc3)C2)C1c1ccco1 (stereo not drawn)	-5.8
COc1ccc(C2C(C(=O)NCCN(C)C)c3cc(OC)c(OC)cc3C(=O)N2C)cc1 (stereo not drawn)	0.3
O=C(CSc1nnc2ccccn12)Nc1ccc2ccccc2c1	1.1
O=C(c1ccccc1C(F)(F)F)N1CCN=C1SCc1cccnc1	-8.2
O=C(CN1C(=O)c2ccc([N+](=O)[O-])cc2C1=O)Nc1ccc(Br)cc1C(=O)O	-1.8
CCCOc1ccc(NC(=O)C2CC(=O)N(C)C(=Nc3ccc(OCC)cc3)S2)cc1 (stereo not drawn)	-5.0
CC(=O)N1CCc2cc(S(=O)(=O)NCCCN3CCN(C)CC3)ccc21	-6.9
O=C(Nc1cccc(-c2nc3ccccc3[nH]2)c1)c1cccc(Oc2ccccc2)c1	-5.2
COc1ccccc1N(CC(=O)Nc1ccc(C)c(Cl)c1)S(C)(=O)=O	-8.8
O=C(Cn1c(=O)oc2ccccc21)Nc1ccc(C(=O)N2CCc3ccccc32)cc1	-2.1
COc1ccc(C=Nc2ccco2)cc1	31.9*
Cc1ccc(-c2ccccc2)n1-c1ccc(O)c(C(=O)O)c1	-39.0
COc1ccc(C=Nc2ccccc2)cc1	-11.8
Cc1c(C(=O)Nc2cccc(C(F)(F)F)c2)cccc1[N+](=O)[O-]	-2.7
SMILES	14-3-3g Raf
COc1ccc(-c2nc(CSCC(=O)NCC3CCCO3)c(C)o2)cc1OC (stereo not drawn)	-3.4
COc1cc(NC(=O)CCC(=O)OCC(F)(F)F)nc(OC)n1	-4.0
O=[N+]([O-])c1ccccc1-c1ccc(C=Cc2ccc3ccccc3n2)o1	-68.2
Cc1cc(C(=O)Nc2ccc3nc(N4CCOCC4)cc(C)c3c2)ccc1[N+](=O)[O-]	6.0
COc1ccc(N2C(=O)C3C4C=CC(C3C2=O)C2C3C(=O)N(c5ccc(OC)cc5)C(=O)C3C42)cc1 (stereo not drawn)	-0.9
COc1ccc2cc3cc(C(=O)N4CCC(N5CCCCC5)CC4)oc3nc2c1	46.0*
O=c1c2ccccc2nc(SCC=Cc2ccccc2)n1-c1ccccc1	-6.5
Cc1cc(=O)oc2c(CN3CCC(C)CC3)c(O)c(Cl)cc12	60.5*
COc1ccc2cc3cc(C(=O)N4CCCC4)oc3nc2c1	-3.4
O=C(CN1C(=O)c2ccc([N+](=O)[O-])cc2C1=O)Nc1ccc(O)cc1C(=O)O	37.2*
O=C(NC(=O)N1CCN(c2ccccc2F)CC1)c1ccccc1	2.4
COc1ccc(Nc2cc(C)nc3ccccc23)cc1	38.3*
O=C(NCc1ccccn1)c1cc(Nc2cccc(C(F)(F)F)c2)nc2ccccc12	152.4*
O=C1c2cccc3cccc(c23)C(=O)N1c1cccc([N+](=O)[O-])c1	-8.7
CC1CC(=O)C(CC(=O)O)C1C[N+](=O)[O-] (stereo not drawn)	30.3*
Nc1cc(=O)[nH]c(=O)n1CCO	-1.8
Cc1nc2c(C(=O)NC(c3ccccc3)c3ccccc3)cnn2c(C)c1Cc1cccc(Cl)c1	3.4
Cc1ccccc1CSCC(=O)NCCc1ccc(Cl)cc1	0.0
O=C(CSc1nc2ccccc2c(=O)n1-c1ccc(C(=O)N2CCOCC2)cc1)c1ccccc1	-2.1
O=[N+]([O-])c1cc(S(=O)(=O)C(Cl)(Cl)Br)ccc1NC1CCCCC1	-8.2
Cc1ccc(Cc2ccc(-c3nc(=S)[nH][nH]3)o2)cc1	-5.1
CC(=O)c1c(-c2ccccc2)c2cc(Br)ccc2[nH]c1=O	-12.1
O=C1C2C3C=CC(C2C(=O)N1c1ccccc1)C1C2C(=O)N(c4ccccc4)C(=O)C2C31 (stereo not drawn)	-3.2
Cc1ccc(NC(=O)Cn2ncc3c(=O)oc4ccccc4c32)nc1	-2.0
CN(C)c1ccc(C=Cc2ccncc2)cc1	-43.2
O=C(O)c1ccc(NC2=C(N3CCOCC3)C(=O)c3ccccc3C2=O)cc1	55.8*
Cc1cc([N+](=O)[O-])ccc1-c1ccc(C=Cc2ccc3cccc(O)c3n2)o1	143.5*
Cc1nn(-c2ccc(Br)cc2)c2c1C(=O)CC(C)(C)C2	4.1
